SW480 rerep: A quantitative high throughput screen for small molecules that induce DNA re-replication in SW480 colon adenocarcinoma cells; SW480 DNA re-replication, Hoechst DNA content imaging, 48 h; Potency, µM (top dose mostly 46.1 µM), inactives show top-dose re-replication activation, most hits filed as activators; 340,000 tested, 1.8% active; note: potency is the fitted concentration of half-maximal effect; % of control where 0% means no effect; nearly all actives have a fitted effect of over 55% in size
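Image-based read-out: total Hoechst fluorescence of nuclei (405 nm excitation, 500-530 nm emission), with hits raising the fraction of high-intensity nuclei. SW480 colon cells incubated 48 hr with compounds at 37 C.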
KB-3-1 cytotox: qHTS assay for MDR1-selective chemotherapeutics: Primary screen using the parental adenocarcinoma cell KB-3-1; KB-3-1 viability, CellTiter-Glo ATP luminescence, 72 h; Potency, µM (titrated, usually from 46.1 µM), hits mostly cytotoxic; 400,000 tested, 1.4% active; note: potency is the fitted concentration of half-maximal effect; % is set by controls: 0 for no effect and ±100 for the full control effect; nearly all actives have a fitted effect of over 60% in size
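Luminescent ATP read-out (CellTiter-Glo) measures survival of drug-naive KB-3-1 cells after 72 h compound exposure at 37 °C. Titration series was screened from lowest to highest concentration, with DMSO vehicle plates as background controls.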
D3 ag: qHTS of D3 Dopamine Receptor Agonist: qHTS. max activation, %. D3R DiscoveRx beta-arrestin cells, luminescence, 90 min. 410,000 tested, 0.58% active. D(3) dopamine receptor (Homo sapiens), P35462; in the data active = max activation above about 30%; note: 0% is about no effect
Target sequence (P35462 whole entry, looked up): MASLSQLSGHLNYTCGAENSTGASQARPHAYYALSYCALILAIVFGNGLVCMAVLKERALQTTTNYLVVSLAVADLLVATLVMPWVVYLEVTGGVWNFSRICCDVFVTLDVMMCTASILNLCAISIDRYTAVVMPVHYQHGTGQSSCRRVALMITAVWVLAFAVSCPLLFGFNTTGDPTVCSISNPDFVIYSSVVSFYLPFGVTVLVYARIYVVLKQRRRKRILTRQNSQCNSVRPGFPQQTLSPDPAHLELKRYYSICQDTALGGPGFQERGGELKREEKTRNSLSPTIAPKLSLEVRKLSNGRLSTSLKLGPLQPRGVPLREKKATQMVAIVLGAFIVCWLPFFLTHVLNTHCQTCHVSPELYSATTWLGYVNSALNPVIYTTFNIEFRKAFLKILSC
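Agonist-mode cell screen: cells plated at 1500/well and incubated overnight at 37 °C, then exposed to library compounds for 90 min at 37 °C. Detection reagent was added for 30–60 min at room temperature, and luminescence was read.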
KB-V1 cytotox: qHTS assay for MDR1-selective chemotherapeutics: Primary screen using the drug-selected MDR subline cells KB-V1; KB-V1 MDR cells viability, CellTiter-Glo, 72 h; Potency, µM (top dose mostly 46.1 µM), most hits filed as cytotoxic; 400,000 tested, 3.4% active; note: potency is the fitted concentration of half-maximal effect; % is set by controls: 0 for no effect and ±100 for the full control effect; nearly all actives have a fitted effect of over 60% in size
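Luminescent ATP read-out (CellTiter-Glo, 10 min) measures survival of drug-selected KB-V1 MDR cells after 72 h, 37 degrees C compound exposure. Medium: phenol-red-free DMEM, 10% FBS. Values from fitted concentration-response curves.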
D3 antag: qHTS of D3 Dopamine Receptor Antagonist: qHTS; 360,000 tested, 2.5% active; max response, negative = inhibition, %; D3R cells, DiscoveRx beta-arrestin luminescence, antagonist mode; active compounds read low; D(3) dopamine receptor (Homo sapiens), P35462; AID 652054, 2013; in the data active = max response below about -50%; inconclusive = no clear call, values can overlap the other calls; note: % is set by controls: 0 for no effect and ±100 for the full control effect
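Cells expressing the human receptor were seeded at 1500 cells/well, incubated overnight at 37 degrees C in 5% CO2, then exposed to library compounds with dopamine controls for 90 minutes at 37 degrees C before luminescent detection.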
MCF10A rerep: A quantitative high throughput screen for small molecules that induce DNA re-replication in MCF 10a normal breast cells; 350,000 tested, 2.9% active; AID 624296, 2012; Potency, µM (top dose mostly 46.1 µM), inactives show top-dose activity, positive = re-replication, most hits filed as activators; MCF 10A DNA re-replication, Hoechst nuclear intensity, 48 h; note: potency is the fitted concentration of half-maximal effect; % of control where 0% means no effect; nearly all actives have a fitted effect of over 50% in size
* = called active by the depositor; i = inactive; ? = inconclusive; . = not tested or not shown. An excerpt weighted towards active compounds, which were near 8.9% of everything screened. Unless noted, calls come from the whole dose curve; as a rule, active = well fitted curve in the direction sought with a large enough effect; inconclusive = small, poorly fitted or top-dose-only effect, or another doubt; inactive = no such curve, though single readings can be large; an effect the other way counts as inactive or inconclusive.

SMILES	SW480 rerep	KB-3-1 cytotox	D3 ag	KB-V1 cytotox	D3 antag	MCF10A rerep
NC(=O)c1ccc(Oc2ccc3ccc(=O)oc3c2)c([N+](=O)[O-])c1	-8%	i	3	i	9	-1%
Cc1ccc(-c2nnc(Nc3ccc(O)cc3)c3ccccc23)cc1S(=O)(=O)N1CCCCC1	.	.	-5	.	.	.
CC(C)(C)c1ccccc1OCCOCCN1CCCCCC1	?	i	-14	?	-62*	15%
O=C(O)c1ccc2c(c1Nc1ccccc1)C(=O)c1ccccc1C2=O	12%	i	-14	i	-56*	?
CCOc1ccc(CN2CCC(C(=O)Nc3cccc(-c4ccn[nH]4)c3)CC2)cc1Cl	?	i	-12	?	-6	?
CCOc1ccc2nc(N(Cc3cccnc3)C(=O)c3cccs3)sc2c1	.	.	1	.	.	.
Cc1[nH]n(-c2ccc([N+](=O)[O-])cc2)c(=O)c1C=NCCN1CCN(C(=O)c2ccc(Br)cc2)CC1	1%	?	-7	i	-65*	14%
CCOC(=O)c1ccc(CN(Cc2ccc(OC)cc2)S(=O)(=O)c2cccc(C(F)(F)F)c2)cc1	.	i	-9	i	.	.
CN1CCN(C(=O)C(=O)Nc2c3c(nn2-c2ccc(Cl)cc2)CSC3)CC1	.	i	4	i	.	.
CC(=O)Nc1ccc(SCC(=O)c2cc(C)n(-c3ccccc3)c2C)cc1	-2%	i	-3	?	-16	0%
CCc1ccccc1N(C)C(=O)c1nn(-c2ccc(OC)cc2)c(=O)c2c1c1ccccc1n2C	.	i	13	i	.	.
CCOC(=O)Nc1ccc(S(=O)(=O)N2CCOCC2)cc1	-7%	i	3	i	28	5%
COc1cccc(OC)c1OCCN1CCCC1	-15%	i	-1	i	-5	20%
COc1ccc(S(=O)(=O)N(CC(=O)O)c2ccccc2)cc1	5%	i	-8	i	-4	3.7µM*
Cc1ccc(C)c(OCCn2cc(C(=O)O)c3ccccc32)c1	-14%	i	-9	i	?	4%
COc1ccc(-c2cc(NC=O)c3ncc(-c4cnn(C)c4)n3c2)cc1	.	?	3	18µM*	7	.
C(=C\c1ccccc1)/CSc1nnc(-c2ccccn2)n1Cc1ccco1	21µM*	5.8µM*	-2	?	-18	7.9µM*
Cc1ccc(C)c(NC(=O)c2nnn(Cc3ccc(F)cc3Cl)c2N)c1	.	i	-8	i	.	.
COc1ccc2c(c1)[C@H]1[C@H](CO2)[C@H](c2ccccc2)[C@]2(C)C(=O)Nc3ccc(C)cc3C(=O)N12	?	?	-7	i	6	21µM*
Cc1ccc2nccc(/C=C/c3ccc(N(C)C)cc3)c2c1	.	?	.	18µM*	.	.
O=C(O)c1cc2c([nH]c1=O)CCCC2	-9%	i	-5	i	7	1%
Cc1ccc(C)c(NC(=O)COC(=O)c2cccc3c2C(=O)c2ccccc2C3=O)c1	13µM*	?	3	15µM*	40	1%
CCC(CC)C(=O)N1N=C(c2ccc(NS(C)(=O)=O)cc2)CC1c1ccccc1 (configuration not stated)	-16%	i	1	?	-2	?
CSc1nnc(NC(=O)c2ccc(S(=O)(=O)N3CCOCC3)cc2)s1	-6%	i	2	i	-59*	-3%
Cc1nc(-c2ccc(F)cc2)sc1CCNC(=O)c1cccs1	.	i	-11	i	.	.
SMILES	SW480 rerep	KB-3-1 cytotox	D3 ag	KB-V1 cytotox	D3 antag	MCF10A rerep
O=C(CN1C=NS(=O)(=O)c2ccccc21)Nc1ccccc1F	.	i	1	?	.	.
COC(=O)Nc1sc2c(c1C(=O)NC1CC1)CCCCCC2	-6%	i	2	23µM*	-24	?
O=C(/C=C/c1ccc(N2CCC(c3ccccc3)=N2)cc1)c1ccccc1	?	i	-4	i	-22	6.5µM*
O=S(Cc1ccccc1)CC(O)(c1ccc(Cl)cc1)c1ccc(Cl)cc1 (configuration not stated)	?	?	9	21µM*	-17	?
CCOc1ccc(C(=O)Nc2ccc(-c3nn[nH]n3)cc2)cc1[N+](=O)[O-]	.	i	.	?	.	.
COc1ccc(-n2c3c(cc(-c4nc(-c5ccc(Cl)cc5)cs4)c2=O)C(=O)CC(C)(C)C3)cc1	.	i	-7	i	.	.
COc1ccc(-c2cc(-c3nc4ccccn4c3NCc3ccccc3)ccc2OC)cc1	16µM*	i	-1	?	-17	5.8µM*
CC(=O)c1ccc(NC(=O)c2cc(C)nc3c2c(C)nn3-c2ccc(C)cc2)cc1	.	i	15	i	.	.
CCc1ccc(NC(=O)Cn2c(=O)n(CCC(=O)NCCc3ccc(Cl)cc3)c(=O)c3ccccc32)cc1	.	i	4	i	.	.
COc1ccc(N2C(=O)c3ccc(C(=O)Nc4ccccc4O)cc3C2=O)cc1	-41%	i	-4	?	1	2.9µM*
CCCN(CCC)CCNC(=O)c1cc2c(=O)n(C)c3ccccc3c2n1C	1%	i	-12	i	?	?
Cc1cc([N+](=O)[O-])ccc1NC(=O)Nc1ccc(F)cc1F	10%	?	-19	15µM*	-8	?
O=C(Nc1cccc(Cl)c1)N1CCSc2cc(Cl)ccc21	1%	i	0	18µM*	-4	3%
CCCCC(=O)NC1(C(F)(F)F)C(=O)Nc2c1c(=O)[nH]c(=O)n2-c1ccc(C)c(C)c1 (configuration not stated)	.	i	-6	?	.	.
O=C(NCc1ccco1)c1ccc(COc2cccc3ccccc23)cc1	?	i	3	21µM*	4	-6%
N#Cc1c(C(F)(F)F)cc(-c2ccc(Cl)c(Cl)c2)nc1SCCN1CCOCC1	16%	i	-4	?	-2	4.1µM*
COC(=O)c1cc2oc3ccccc3c2n1CC(=O)Nc1ccc(OC)c(OC)c1	.	i	2	i	.	.
COc1ccc(C2CC(=O)N(Cc3cccc(F)c3)c3ccccc3S2)cc1 (configuration not stated)	.	?	14	?	.	.
O=C(c1ncn[nH]1)N1CCN(c2nc(-c3ccccc3)cs2)CC1	?	i	7	i	19	1%

High-throughput results as filed in PubChem BioAssay.
